ChEMBL document CHEMBL3988442, “University of Dundee, Small-Polar-MMV Screening Library” (2021)
For some assays here: Potency and affinity values are given separately.

Tests used:
Parameters in all cases: scale not given: direction of the effect not stated beside the values
[1] = molecular target: Protein translocase subunit SecA (Escherichia coli (strain K12)) (UniProt P10408); experiment: Assay to Identify E. coli SecA ATPase Inhibitors; assay type: functional; conditions: 30 µM
[2] = molecular target: T1, Ubiquitin-activating enzyme e1, putative (Leishmania donovani (strain BPK282A1)) (UniProt E9BSI1); experiment: Leishmania donovani Ubiquitin Activating Enzyme (LdE1); assay type: functional; conditions: 30 µM
T1 sequence (whole entry): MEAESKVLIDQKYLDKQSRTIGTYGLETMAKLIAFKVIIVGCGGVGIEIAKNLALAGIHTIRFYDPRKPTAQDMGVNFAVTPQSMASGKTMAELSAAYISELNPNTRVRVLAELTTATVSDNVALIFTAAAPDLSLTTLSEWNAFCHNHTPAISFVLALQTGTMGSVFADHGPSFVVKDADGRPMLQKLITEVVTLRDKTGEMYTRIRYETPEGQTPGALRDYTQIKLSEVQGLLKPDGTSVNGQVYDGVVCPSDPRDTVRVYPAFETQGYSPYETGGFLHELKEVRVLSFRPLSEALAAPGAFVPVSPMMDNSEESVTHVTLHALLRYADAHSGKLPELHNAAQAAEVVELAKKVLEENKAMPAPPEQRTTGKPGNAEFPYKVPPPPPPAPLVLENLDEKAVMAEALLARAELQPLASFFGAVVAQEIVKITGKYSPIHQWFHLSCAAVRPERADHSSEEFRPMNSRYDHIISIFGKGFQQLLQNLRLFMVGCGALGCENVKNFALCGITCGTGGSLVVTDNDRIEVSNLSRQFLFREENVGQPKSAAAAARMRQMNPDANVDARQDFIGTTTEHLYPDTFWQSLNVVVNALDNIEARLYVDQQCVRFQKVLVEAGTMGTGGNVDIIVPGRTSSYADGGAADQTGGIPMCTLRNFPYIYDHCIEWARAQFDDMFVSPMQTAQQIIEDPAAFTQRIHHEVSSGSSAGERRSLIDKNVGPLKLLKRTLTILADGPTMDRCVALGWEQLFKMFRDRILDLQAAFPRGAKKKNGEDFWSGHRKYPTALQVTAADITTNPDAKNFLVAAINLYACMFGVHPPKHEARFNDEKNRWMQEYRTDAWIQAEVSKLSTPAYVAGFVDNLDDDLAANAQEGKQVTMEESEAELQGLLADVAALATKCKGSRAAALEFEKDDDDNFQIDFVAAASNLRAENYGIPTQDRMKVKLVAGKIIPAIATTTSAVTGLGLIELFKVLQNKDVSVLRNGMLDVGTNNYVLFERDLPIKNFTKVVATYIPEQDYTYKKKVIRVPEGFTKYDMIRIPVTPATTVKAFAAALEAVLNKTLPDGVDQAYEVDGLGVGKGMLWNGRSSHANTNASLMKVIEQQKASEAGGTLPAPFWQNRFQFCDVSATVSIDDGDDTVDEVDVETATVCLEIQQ

[3] = molecular target: AMP-activated protein kinase, AMPK (Homo sapiens) (UniProt P54646+O43741+P54619+Q9UGJ0+Q9Y478+Q13131+Q9UGI9); experiment: AMP-dependent Kinase enzyme assay. An in vitro enzyme assay that detects ADP turnover that is directly proportional to AMPK activity. This uses naive AMPK that is activated during the assay with MK-8722; assay type: functional; conditions: 30 µM
[4] = molecular target: Sialic acid-binding Ig-like lectin 9 (Homo sapiens) (UniProt Q9Y336); experiment: Hs-Siglec9 ALPHAscreen SOP 20170721; conditions: 10 µM
Chain of Sialic acid-binding Ig-like lectin 9 (Homo sapiens) (Q9Y336 whole entry): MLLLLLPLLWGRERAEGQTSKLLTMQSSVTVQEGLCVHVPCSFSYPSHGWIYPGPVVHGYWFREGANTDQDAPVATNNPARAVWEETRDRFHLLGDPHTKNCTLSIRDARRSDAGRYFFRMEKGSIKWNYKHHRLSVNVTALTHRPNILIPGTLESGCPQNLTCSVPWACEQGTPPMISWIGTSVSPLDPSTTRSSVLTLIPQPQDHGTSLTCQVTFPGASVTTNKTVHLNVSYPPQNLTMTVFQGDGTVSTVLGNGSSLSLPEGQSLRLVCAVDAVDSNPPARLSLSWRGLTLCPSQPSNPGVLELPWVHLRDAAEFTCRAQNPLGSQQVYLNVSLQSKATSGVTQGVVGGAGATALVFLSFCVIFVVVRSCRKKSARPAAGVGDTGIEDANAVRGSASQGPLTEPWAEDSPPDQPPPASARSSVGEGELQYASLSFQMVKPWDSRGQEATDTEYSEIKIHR

Trypanosoma cruzi = experiment: Trypanosoma cruzi phosphomannomutase and mannose-1-phosphate guanylyltransferase assay; assay type: functional; conditions: 10 µM
[5] = molecular target: T2, Arginase-2, mitochondrial (Homo sapiens) (UniProt P78540); experiment: in vitro enzyme assay to detect the production of urea directly proportional to the activity of Arginase II; assay type: functional; conditions: 33.3 µM; also: in the data most compounds retested in dose-response had high values
T2 sequence (whole entry): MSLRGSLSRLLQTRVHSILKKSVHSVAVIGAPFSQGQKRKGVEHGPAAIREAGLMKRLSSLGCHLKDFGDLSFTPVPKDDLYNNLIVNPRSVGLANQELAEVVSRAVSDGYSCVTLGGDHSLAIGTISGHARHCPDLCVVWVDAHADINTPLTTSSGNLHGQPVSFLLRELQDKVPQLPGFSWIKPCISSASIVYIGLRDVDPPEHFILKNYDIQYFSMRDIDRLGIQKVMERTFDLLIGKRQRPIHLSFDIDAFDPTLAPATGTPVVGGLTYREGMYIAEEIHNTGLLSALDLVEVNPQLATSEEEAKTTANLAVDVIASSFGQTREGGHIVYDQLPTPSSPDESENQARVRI

[6] = molecular target: T3, Proteasome subunit beta (Trypanosoma cruzi) (UniProt O96673); experiment: Trypanosoma cruzi proteasome chymotrypsin-like activity (TcProtChymo) assay.; also: in the data most compounds retested in dose-response had high values; assay type: functional; conditions: 9.37 µM
T3 sequence (whole entry): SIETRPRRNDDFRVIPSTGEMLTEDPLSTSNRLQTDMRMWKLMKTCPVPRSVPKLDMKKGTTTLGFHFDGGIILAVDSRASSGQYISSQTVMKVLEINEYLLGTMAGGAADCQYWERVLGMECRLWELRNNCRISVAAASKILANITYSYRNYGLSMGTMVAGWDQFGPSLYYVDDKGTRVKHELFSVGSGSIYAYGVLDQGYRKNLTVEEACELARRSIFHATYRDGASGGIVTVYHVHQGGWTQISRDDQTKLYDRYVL

Homo sapiens = organism: Homo sapiens; experiment: To identify inhibition of the IFN signalling (Jak-Stat) pathway via expression of an eGFP reporter gene under the control of an IFN-stimulated response element (ISRE) containing MxA promoter.; assay type: functional; conditions: 30 µM
[7] = molecular target: T4, Tyrosyl-tRNA synthetase, putative (Trypanosoma cruzi (strain CL Brener)) (UniProt Q4DSP6); experiment: Trypanosoma cruzi tyrosyl tRNA synthetase (TcYRS) _High Tyrosine SOP; assay type: functional; conditions: 30 µM; also: in the data most compounds retested in dose-response had high values
T4 sequence (whole entry): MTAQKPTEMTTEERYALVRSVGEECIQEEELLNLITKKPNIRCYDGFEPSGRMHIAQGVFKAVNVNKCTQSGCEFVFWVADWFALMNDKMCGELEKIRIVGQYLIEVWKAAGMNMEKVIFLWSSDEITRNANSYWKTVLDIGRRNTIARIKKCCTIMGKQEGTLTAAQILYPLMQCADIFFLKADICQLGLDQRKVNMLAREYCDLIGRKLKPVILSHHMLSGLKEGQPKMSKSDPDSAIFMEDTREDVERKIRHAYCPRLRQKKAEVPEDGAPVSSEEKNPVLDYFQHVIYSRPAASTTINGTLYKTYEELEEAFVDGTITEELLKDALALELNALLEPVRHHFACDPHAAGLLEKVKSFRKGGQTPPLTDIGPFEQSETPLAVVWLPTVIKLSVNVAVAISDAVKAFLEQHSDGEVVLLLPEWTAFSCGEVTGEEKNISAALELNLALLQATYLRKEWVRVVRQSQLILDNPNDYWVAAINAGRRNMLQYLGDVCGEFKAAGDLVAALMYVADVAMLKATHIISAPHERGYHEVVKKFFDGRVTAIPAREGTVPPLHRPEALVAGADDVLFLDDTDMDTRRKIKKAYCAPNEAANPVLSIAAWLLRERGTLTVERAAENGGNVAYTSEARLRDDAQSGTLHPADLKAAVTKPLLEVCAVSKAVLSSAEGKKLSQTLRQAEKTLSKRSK

[8] = molecular target: T4, Tyrosyl-tRNA synthetase, putative (Trypanosoma cruzi (strain CL Brener)); experiment: Trypanosoma cruzi tyrosyl tRNA synthetase (TcYRS) SOP; assay type: functional; conditions: 30 µM
[9] = molecular target: Chromo domain-containing protein 1 (Saccharomyces cerevisiae (strain ATCC 204508 / S288c) (Baker's yeast)) (UniProt P32657); experiment: ScCHD-1 Enzyme Inhibition Assay; assay type: functional; conditions: 30 µM; also: in the data most compounds retested in dose-response had high values
Chain of Chromo domain-containing protein 1 (Saccharomyces cerevisiae (strain ATCC 204508 / S288c) (Baker's yeast)) (P32657 whole entry, the tested form may be a part): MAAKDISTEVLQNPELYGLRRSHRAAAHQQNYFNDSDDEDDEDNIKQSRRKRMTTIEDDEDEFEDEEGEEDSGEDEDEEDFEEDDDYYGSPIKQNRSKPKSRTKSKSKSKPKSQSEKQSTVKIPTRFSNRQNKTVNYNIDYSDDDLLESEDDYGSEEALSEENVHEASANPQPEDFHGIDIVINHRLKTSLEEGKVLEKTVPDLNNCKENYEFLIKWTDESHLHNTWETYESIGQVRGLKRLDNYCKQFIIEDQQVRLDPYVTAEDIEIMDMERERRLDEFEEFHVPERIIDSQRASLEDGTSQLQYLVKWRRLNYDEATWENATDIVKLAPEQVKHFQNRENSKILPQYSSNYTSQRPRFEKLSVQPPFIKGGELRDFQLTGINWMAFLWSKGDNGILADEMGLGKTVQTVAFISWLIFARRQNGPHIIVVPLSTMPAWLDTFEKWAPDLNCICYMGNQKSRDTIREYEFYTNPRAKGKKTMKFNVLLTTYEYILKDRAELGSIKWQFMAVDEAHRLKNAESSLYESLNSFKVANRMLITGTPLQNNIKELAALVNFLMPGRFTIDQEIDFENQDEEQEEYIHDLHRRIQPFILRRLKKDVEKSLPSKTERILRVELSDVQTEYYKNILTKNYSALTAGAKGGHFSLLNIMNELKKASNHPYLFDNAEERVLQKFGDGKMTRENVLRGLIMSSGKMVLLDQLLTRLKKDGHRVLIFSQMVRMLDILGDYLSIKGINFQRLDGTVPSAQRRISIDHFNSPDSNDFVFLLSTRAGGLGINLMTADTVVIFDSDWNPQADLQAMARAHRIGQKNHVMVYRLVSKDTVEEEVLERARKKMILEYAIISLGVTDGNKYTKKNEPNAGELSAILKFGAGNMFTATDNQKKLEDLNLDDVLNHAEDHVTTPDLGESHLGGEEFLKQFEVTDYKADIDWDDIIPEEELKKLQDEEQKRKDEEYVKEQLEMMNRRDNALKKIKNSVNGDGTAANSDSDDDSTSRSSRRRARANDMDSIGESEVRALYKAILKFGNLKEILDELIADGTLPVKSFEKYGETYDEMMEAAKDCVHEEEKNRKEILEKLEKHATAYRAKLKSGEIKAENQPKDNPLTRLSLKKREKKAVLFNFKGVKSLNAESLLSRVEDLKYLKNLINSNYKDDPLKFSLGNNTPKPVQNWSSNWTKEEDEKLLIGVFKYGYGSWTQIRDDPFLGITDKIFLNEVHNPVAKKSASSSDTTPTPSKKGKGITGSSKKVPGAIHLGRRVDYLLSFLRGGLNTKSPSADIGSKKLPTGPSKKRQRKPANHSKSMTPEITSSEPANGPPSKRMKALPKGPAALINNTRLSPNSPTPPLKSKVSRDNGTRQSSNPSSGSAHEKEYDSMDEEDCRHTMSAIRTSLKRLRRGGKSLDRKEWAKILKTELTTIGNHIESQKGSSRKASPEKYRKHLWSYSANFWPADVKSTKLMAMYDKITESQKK

Chain of Protein translocase subunit SecA (Escherichia coli (strain K12)) (P10408 whole entry): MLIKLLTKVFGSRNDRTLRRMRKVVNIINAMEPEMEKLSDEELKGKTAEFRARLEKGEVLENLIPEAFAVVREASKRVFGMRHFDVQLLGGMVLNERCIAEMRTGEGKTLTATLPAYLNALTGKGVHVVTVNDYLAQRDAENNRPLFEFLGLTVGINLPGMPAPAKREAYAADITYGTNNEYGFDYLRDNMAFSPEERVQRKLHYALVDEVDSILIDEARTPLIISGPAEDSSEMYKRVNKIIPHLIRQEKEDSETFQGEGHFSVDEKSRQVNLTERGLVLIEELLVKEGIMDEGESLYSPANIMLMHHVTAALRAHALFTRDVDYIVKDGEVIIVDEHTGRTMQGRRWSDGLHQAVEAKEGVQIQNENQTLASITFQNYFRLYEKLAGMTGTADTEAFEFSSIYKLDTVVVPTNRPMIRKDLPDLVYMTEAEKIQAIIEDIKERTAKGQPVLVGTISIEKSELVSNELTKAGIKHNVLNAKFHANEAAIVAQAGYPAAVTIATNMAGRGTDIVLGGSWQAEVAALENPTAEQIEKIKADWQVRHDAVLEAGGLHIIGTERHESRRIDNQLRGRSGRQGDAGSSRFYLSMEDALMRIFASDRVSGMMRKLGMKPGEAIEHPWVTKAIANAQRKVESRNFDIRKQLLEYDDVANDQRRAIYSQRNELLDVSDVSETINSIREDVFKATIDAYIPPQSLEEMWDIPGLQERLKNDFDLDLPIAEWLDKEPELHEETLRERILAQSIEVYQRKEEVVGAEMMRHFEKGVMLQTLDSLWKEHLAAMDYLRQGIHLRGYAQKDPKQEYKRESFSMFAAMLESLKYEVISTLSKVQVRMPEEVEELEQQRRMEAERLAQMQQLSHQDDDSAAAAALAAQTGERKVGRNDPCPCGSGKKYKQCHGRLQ

SMILES | Percent Effect [1] | Percent Effect [2] | Percent Effect [3] | Percent Effect [4] | Percent Effect (Trypanosoma cruzi) | Percent Effect [5] | Percent Effect [6] | Percent Effect (Homo sapiens) | Percent Effect [7] | Percent Effect [8] | Percent Effect [9]
CN(C)CCN(C)C(=O)c1cnc2c(c1)nc(-c1ccccc1Cl)n2C | -6.72% | 5.41% | -0.741% | -1.85% | -0.88% | 2.23% | -1.29% | 8.57% | 9.68% | 13.6% | -3.61%
CCOCCC(=O)Nc1cccc(Oc2ccccn2)c1 | -5.45% | 0% | -0.587% | 2.14% | 0.487% | 2.37% | 0.288% | -0.792% | 0% | -5.2% | 6.72%
CC1c2ncc(COc3cccnc3)n2CCN1C(=O)Cc1ccco1 (stereo unspecified) | -6.11% | 6.67% | 2.02% | 6.28% | -2.36% | -3.7% | 6.84% | -8.23% | 2.12% | 7.69% | 0.38%
O=S(=O)(Cc1ccccc1)NCC1CCN(c2cnccn2)CC1 | -2.03% | 10.4% | 5.37% | -3.08% | -6.02% | -3.23% | 10.4% | 9.96% | 3.17% | 6.41% | -7.97%
O=C(NCc1cncc2c1CCN(Cc1cccc(F)c1)C2)C1CC1 | -4.48% | 0% | 5.3% | 4.67% | -3.97% | -5.59% | 7.96% | 9.89% | -5.21% | 6.17% | 2.56%
CCN(CC(=O)NC(C)C)S(=O)(=O)N1CCCCCC1 | -2.15% | 16.2% | -3.94% | 11.8% | 2.64% | 3.23% | 12.3% | 5.69% | 3.23% | 16.1% | -10.9%
COc1c(CNC2CCOc3ccccc32)c(C(C)C)nn1C (stereo unspecified) | -0.153% | -48.6% | -2.39% | 7.95% | 1.58% | 0.924% | 3.95% | 0.812% | 7.92% | 18.3% | -6.55%
COc1ncccc1NC(=O)N(Cc1ccc(C)o1)C1CC1 | -4.84% | 13% | 6% | 6.62% | 8.05% | -4.27% | 2.53% | 56.7% | 6.8% | 19.5% | -5.73%
COc1ccc(NC(=O)N2CCCC2c2ccco2)cc1OC (stereo unspecified) | 0.301% | 13% | 7.21% | -3.22% | -4.24% | -0.645% | 9.57% | 19.6% | -5.29% | 14.1% | -9.73%
CCCc1nc(C)cc(N2CCC3(CCC(=O)N(CC4CC4)C3)CC2)n1 | -2.3% | 8.11% | -0.987% | 3.81% | -3.03% | 3.23% | 8.67% | 1.04% | -5.38% | 13.6% | -4%
CCCn1nc2c(cc1=O)CN(Cc1cc(C)on1)CC2 | -5.31% | -2.7% | -46.3% | 0.285% | -1.76% | 7.08% | 17.8% | 9.88% | 6.93% | 6.1% | -7.36%
O=C(NCCNc1ccc(C(F)(F)F)cn1)c1cncc(Br)c1 | 1.84% | 15.6% | 50.8% | -7% | -4.8% | 3.58% | 12.5% | 27.5% | 13.3% | 30.6% | -20.7%
Cc1ccc(C(=O)NC2CCN(Cc3noc(CC(C)C)n3)CC2)s1 | -4.45% | 2.6% | 3.54% | 0.891% | -8.75% | -8.28% | 8.82% | 29.7% | -3.23% | 1.24% | -1.38%
O=C(c1ccsc1)N1CCOC2(CCN(Cc3cccnc3)CC2)C1 | -1.61% | -2.67% | 3.67% | 7.65% | 0.579% | -3.4% | 8.38% | -17% | 3.12% | 5% | -6.25%
O=C(c1ccncc1)N1CCC(O)(Cn2ccc3ccncc32)CC1 | -2.15% | 6.76% | 7.19% | -2.13% | -3.75% | 0.232% | 17.9% | -0.964% | 4.3% | 9.09% | -10.5%
CC(C)OCCOCc1cccc(NC(=O)NCc2ccccn2)c1 | -5.4% | 10.4% | 0.256% | 12% | 6.79% | -24.8% | 19.3% | -1.08% | 2.15% | 8.64% | -6.3%
